Here are results for 36 compounds from PubChem BioAssay (EPA / NIEHS).

Molecules are shown by their SMILES. Values joined by “and” are separate entries in the source; they are usually repeats but may differ in a detail not shown here. Identical values can stand only once. More than one record can exist for a structure, and the calls need not agree. Active and inactive are the calls of the source. Rule for the calls: active = hit-call score of the fitted dose curve at least 0.9, where 1 is the maximum; inactive = score below 0.9.

The AC50 is the concentration giving half of the maximal activity seen.

Read-out in one experiment: Interferon-gamma inducible Protein 10 (IP10), CXCL10 (gene 3627)
Put plainly: BSK_KF3CT_IP10: BioMAP Diversity Plus: KF3CT Assay for Interferon-gamma inducible Protein 10 (IP10) Biomarker Activity (AID 2283068). Particulars: primary human keratinocytes with fibroblasts; actives raise or lower the signal. The gist of the method: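 ELISA read-out of IP-10 after 24 h chemical dosing of human skin primary co-culture (keratinocytes, foreskin fibroblasts). Gain or loss of signal relative to DMSO, bidirectional curve fit.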
Turning to `O=c1c2ccccc2oc2ccccc12`, the outcome was inactive.
On to `COCc1c(C(C)C)nc(C(C)C)c(/C=C/[C@@H](O)C[C@@H](O)CC(=O)O)c1-c1ccc(F)cc1`, for which the result was inactive.
Regarding `O=Nc1ccc(O)cc1`, the outcome was inactive.
Regarding `N#[N+]c1ccc2c(S(=O)(=O)[O-])cccc2c1O`, the result was inactive.
`C#CC1(O)CC[C@H]2[C@@H]3CCC4=CCCC[C@@H]4[C@H]3CC[C@@]21C` (stereo partly drawn): the half-maximal activity concentration (AC50) is 34 µM (active).
As to `O=C(Cl)c1cc(C(=O)Cl)cc(C(=O)Cl)c1`, the AC50 was 35 µM (active).
Turning to `CC(C)C(=O)C(C)C`, the result was inactive.
With `C=CC(=O)OCC(Br)CBr` (stereo not drawn), the AC50 was 30 µM (active).
Turning to `CCOC(=O)c1ccccc1C(=C1C=C(Br)C(=O)C(Br)=C1)c1cc(Br)c(O)c(Br)c1`, the AC50 was 3.9 µM (active) and 3.58 µM (active).
With `c1ccc2c(c1)ccc1ncccc12`, the result was inactive.
`CCCCC(CC)COC(=O)c1ccccc1O` (stereo not drawn): the outcome was inactive.
Take `CCCCCCCCCCCCCCCC[N+](C)(C)CC`: the AC50 was 2.96 µM (active).
Take `COc1ccc2nc(N)sc2c1`: the outcome was inactive.
With `CC(C)(c1cc(Br)c(OCCO)c(Br)c1)c1cc(Br)c(OCCO)c(Br)c1`, the concentration at half-maximal activity (AC50) is 9.81 µM (active).
Turning to `CCCCC/C=C\C/C=C\CCCCCCCC(=O)OC`, the AC50 is 29 µM (active).
As to `Nc1ccc(N)c(Cl)c1`, the result was inactive.
As to `CC1OC1C1CCC2(C)OC2C1` (stereo not drawn), the result was inactive.
Take `C=C[Si](OC(C)=O)(OC(C)=O)OC(C)=O`: the outcome was inactive.
In the case of `S=C(NC1CCCCC1)NC1CCCCC1`, the outcome was inactive.
Take `C/C=C\C/C=C/CCCCCCCCOC(C)=O`: the AC50 is 39.4 µM (active).
For `CCCCC(CC)COCC1CO1` (stereo not drawn), the outcome was inactive.
Take `CCO[Si](CCCN=C=O)(OCC)OCC`: the result was inactive.
As to `CO[Si](OC)(OC)c1ccccc1`, the outcome was inactive.
As for `CCCCNc1ccc(NCCCC)c2c1C(=O)c1ccccc1C2=O`, the outcome was inactive.
Take `CCO[Si](C)(OCC)OCC`: the outcome was inactive.
For `O=C1CCCN1CCO`, the outcome was inactive.
As to `CN1C(=O)N(C)C(O)C1O` (stereo not drawn), the result was inactive.
As for `C=CCOc1c(Br)cc(Br)cc1Br`, the half-maximal activity concentration (AC50) is 38.9 µM (active).
On to `CCCCCCCCc1ccc(Nc2ccc(CCCCCCCC)cc2)cc1`, for which the result was inactive.
In the case of `O=C(c1ccc(O)cc1)c1ccc(O)cc1O`, the outcome was inactive.
As to `CCOc1nc(F)cc2nc(S(=O)(=O)Nc3c(Cl)cccc3C(=O)OC)nn12`, the result was inactive.
With `C=CC=CC=CCCCCC`, the result was inactive.
Take `c1ccc(-c2ccccn2)nc1`: the outcome was inactive.
For `C=CCOCC(O)CCl` (stereo not drawn), the result was inactive.
In the case of `c1ccc2c(c1)ccc1cc3c(ccc4ccccc43)cc12`, the result was inactive.
As to `O=C(Nc1ccccc1SSc1ccccc1NC(=O)c1ccccc1)c1ccccc1`, the outcome was inactive.

Read-out in another experiment: not listed separately
Put plainly: BSK_KF3CT_SRB: Viability Assessment in the BioMAP Diversity Plus: KF3CT Assay (AID 2283069).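 Note: read 24 h after compound addition; fitted for both signal gain and loss against DMSO baseline.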 Particulars: primary human keratinocytes with fibroblasts. In short, it runs like this:
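Overt cytotoxicity is assessed as total protein by sulforhodamine B staining in parallel human skin co-cultures at 24 h after dosing. DMSO serves as negative control and baseline.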
In the case of `O=c1c2ccccc2oc2ccccc12`, the result was inactive.
Consider `COCc1c(C(C)C)nc(C(C)C)c(/C=C/[C@@H](O)C[C@@H](O)CC(=O)O)c1-c1ccc(F)cc1`, for which the result was inactive.
Same read-out and setting: to `O=Nc1ccc(O)cc1` belongs “inactive”; to `N#[N+]c1ccc2c(S(=O)(=O)[O-])cccc2c1O`, “inactive”.
Regarding `C#CC1(O)CC[C@H]2[C@@H]3CCC4=CCCC[C@@H]4[C@H]3CC[C@@]21C` (stereo partly drawn), the AC50 was 30.6 µM (active).
For the compound `O=C(Cl)c1cc(C(=O)Cl)cc(C(=O)Cl)c1`, the concentration at half-maximal activity (AC50) is 33.2 µM (active).
As to `CC(C)C(=O)C(C)C`, the outcome was inactive.
`C=CC(=O)OCC(Br)CBr` (stereo not drawn): the concentration at half-maximal activity (AC50) was 33.8 µM (active).
On to `CCOC(=O)c1ccccc1C(=C1C=C(Br)C(=O)C(Br)=C1)c1cc(Br)c(O)c(Br)c1`, for which the concentration at half-maximal activity (AC50) was 3.4 µM (active) and the outcome was inactive.
`c1ccc2c(c1)ccc1ncccc12`: the outcome was inactive.
For the compound `CCCCC(CC)COC(=O)c1ccccc1O` (stereo not drawn), the result was inactive.
Turning to `CCCCCCCCCCCCCCCC[N+](C)(C)CC`, the AC50 is 5.14 µM (active).
Turning to `COc1ccc2nc(N)sc2c1`, the outcome was inactive.
Regarding `CC(C)(c1cc(Br)c(OCCO)c(Br)c1)c1cc(Br)c(OCCO)c(Br)c1`, the AC50 was 9.41 µM (active).
For the compound `CCCCC/C=C\C/C=C\CCCCCCCC(=O)OC`, the AC50 is 31 µM (active).
Consider `Nc1ccc(N)c(Cl)c1`, for which the outcome was inactive.
For `CC1OC1C1CCC2(C)OC2C1` (stereo not drawn), the result was inactive.
On to `C=C[Si](OC(C)=O)(OC(C)=O)OC(C)=O`, for which the result was inactive.
In the case of `S=C(NC1CCCCC1)NC1CCCCC1`, the outcome was inactive.
For the compound `C/C=C\C/C=C/CCCCCCCCOC(C)=O`, the result was inactive.
For the compound `CCCCC(CC)COCC1CO1` (stereo not drawn), the result was inactive.
The same measure, in the same setting: the entry for `CCO[Si](CCCN=C=O)(OCC)OCC` is “inactive”.
Take `CO[Si](OC)(OC)c1ccccc1`: the result was inactive.
On to `CCCCNc1ccc(NCCCC)c2c1C(=O)c1ccccc1C2=O`, for which the result was inactive.
For the compound `CCO[Si](C)(OCC)OCC`, the outcome was inactive.
For the compound `O=C1CCCN1CCO`, the result was inactive.
With `CN1C(=O)N(C)C(O)C1O` (stereo not drawn), the outcome was inactive.
Turning to `C=CCOc1c(Br)cc(Br)cc1Br`, the AC50 is 27.8 µM (active).
In the case of `CCCCCCCCc1ccc(Nc2ccc(CCCCCCCC)cc2)cc1`, the result was inactive.
With `O=C(c1ccc(O)cc1)c1ccc(O)cc1O`, the outcome was inactive.
As for `CCOc1nc(F)cc2nc(S(=O)(=O)Nc3c(Cl)cccc3C(=O)OC)nn12`, the result was inactive.
Take `C=CC=CC=CCCCCC`: the outcome was inactive.
In the case of `c1ccc(-c2ccccn2)nc1`, the result was inactive.
In the case of `C=CCOCC(O)CCl` (stereo not drawn), the outcome was inactive.
On to `c1ccc2c(c1)ccc1cc3c(ccc4ccccc43)cc12`, for which the outcome was inactive.
The same measure, in the same setting: the entry for `O=C(Nc1ccccc1SSc1ccccc1NC(=O)c1ccccc1)c1ccccc1` is “inactive”.
